“And” between values parts separate entries of the source, which are not always exact repeats. Identical values can stand only once. About 83,000 compounds went through this panel and 20% of them were active in at least one assay; those are over-represented in the sample as a whole.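 Method: cells in 96-well plates; compound added at one concentration; 48 h incubation; percent growth measured; values under 10 scored active.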 The source made the active and inactive calls.

For the assay, the system named is MDA-MB-468 breast. The assay can be described thus: NCI-60 one-dose screen, 48 h (100 = growth as untreated, 0 = no growth, -100 = all killed). The conditions noted are these: 10 µM unless noted.
As for `Cn1cc(-c2noc(-c3cn(C)c4ncc(F)cc34)n2)c2ccccc21`, the growth is 36.2% (inactive).
Consider `CC(C)(O)Cn1cc(-c2ccc3nc(OC4CC4)ccc3c2)c2c(N)ncnc21`, for which the growth was 89.1% (inactive) and 50.9% (inactive).
Under `CN1CCN(C(=O)[C@]23CCC(C)(C)C[C@H]2C2=CC[C@@H]4[C@@]5(C)C/C(=C/c6cccnc6)C(=O)C(C)(C)[C@@H]5CC[C@@]4(C)[C@]2(C)CC3)CC1` stands 34.3% (inactive); under `COc1ccccc1N1CCN(C2=C(Cl)C(=O)c3ncccc3C2=O)CC1`, -55.3% (active).
For the molecule `COC(=O)[C@]12CC[C@@H](C)[C@H](C)[C@@H]1C1=CC[C@@H]3[C@@]4(C)C[C@@H](OC(=O)c5ccco5)[C@H](O)[C@@](C)(CO)[C@@H]4[C@H](O)C[C@@]3(C)[C@]1(C)CC2`, the growth was -89.1% (active).
Turning to `CCCN(CCC)C(=O)c1ccc(C)cc1`, the growth was 96.3% (inactive).
`C=C(CBr)[C@@H]1CC[C@]2(COC(C)=O)CC[C@]3(C)[C@H](CC[C@@H]4[C@@]5(C)CCCNC(C)(C)[C@@H]5CC[C@]43C)[C@@H]12`: the growth is 25.1% (inactive).
For the molecule `COc1cc(OC)c2sc(-c3ccc(-n4cncc4-c4ccc(OC)c(OC)c4)cc3)nc2c1`, the growth was 31% (inactive).
Turning to `Cc1nc2sc(C(=O)Nc3cccc(Br)c3C)c(N)c2cc1C(O)c1ccccc1` (stereo not given), the growth is 17.9% (inactive).
Under `N#C/C(=C\c1ccc(-c2ccc(Br)cc2)o1)c1nc(-c2ccco2)cs1` stands -26.8% (active); under `CCCCNCC(=O)Nc1ccc(C(=O)OCC)cc1`, 103% (inactive).
On to `Cc1c2ccccc2nc2c1ccc1cccnc12`, for which the growth is 89.8% (inactive).
For the molecule `Cc1cc2c(C#N)n3c(c2cc1C)C(=O)C(c1ccccc1)Oc1ccccc1-3` (stereo not given), the growth was 50% (inactive).
Regarding `O=[N+]([O-])c1ccc(/C=N\Nc2ccccc2)cc1`, the growth was 94.7% (inactive).
With `Cc1ccnc2c1ccc1c(C)ccnc12`, the growth was -17.8% (active).
In the case of `Cn1c(=O)c2[nH]c(N/N=C/c3ccccc3Br)nc2n(C)c1=O`, the growth was 115% (inactive).
As for `CSc1cc(SC)ncn1`, the growth was 108% (inactive).
Under `O=S(=O)(NCCNc1nccc(-n2cnc3ccccc32)n1)c1ccc(Br)cc1` stands 84% (inactive); under `COC(=O)c1cccc(NC2=C(Cl)C(=O)c3nc(C)ccc3C2=O)c1`, -71.3% (active); under `COc1cccc(C(Cc2ccccc2)Nc2ccccc2)c1OC` (stereo not given), 111% (inactive).
In the case of `C#Cc1ccc(NC(=O)c2ccc(/C=C/C(=O)c3nccn3C)cc2)cc1`, the growth was -54.6% (active).
In the case of `N#Cc1cccc(-c2cc(-c3ccc4c(c3)OCCO4)[nH]n2)c1`, the growth was 18.6% (inactive).
As to `C=C1C(=O)O[C@H]2[C@H]1CC/C(COC(=O)/C=C/C(=O)NCc1ccc(Cn3c(=O)sn(-c4ccccc4)c3=O)cc1)=C\CC[C@@]1(C)O[C@@H]21`, the growth was -43.4% (active).
Then `Cn1ncc2c(Sc3ccc(Cl)cc3)ncnc21`, with 92.2% (inactive).
As for `O=S(=O)(c1ccc(N/N=C\c2ccccc2)cc1)c1ccc(N/N=C/c2ccccc2)cc1`, the growth was 61% (inactive).
As for `CCCCCc1c(C)[nH]c(/C=C2\N=C(c3ccc[nH]3)C=C2Oc2ccc(Cl)cc2)c1C`, the growth is -16.4% [100 µM] (active).
Then `CC[C@]1(O)CC2CN(CCc3c([nH]c4ccccc34)C(C(=O)OC)(c3cc4c(cc3OC)N(C=O)[C@H]3[C@@](O)(C(=O)OC)[C@H](OC(C)=O)[C@]5(CC)[C@@H]6C[C@@H]6CN6CC[C@]43[C@@H]65)C2)C1` (stereo not given in full), with 22.9% (inactive).
As for `COc1ccc(/C=C2\N=C3Sc4cc(Cl)ccc4C(=O)N3C2=O)cc1`, the growth was 113% (inactive).
Take `Oc1ccc(-c2nnc3c4[nH]ccc4ncn23)cc1`: the growth was 117% (inactive).
Then `CC[N+](C)(C)N`, with 95.9% (inactive).
For `Cc1ccccc1NC(=O)c1sc2nc(C)c(C(C)O)cc2c1N` (stereo not given), the growth is 39.5% (inactive).
`O=C(/C=C\c1cc(Br)ccc1O)/C=C/c1cc(Br)ccc1O`: the growth was -65% (active).
For `O=C(CCCCCCC(=O)Nc1ccc2c(c1)/C(=C/c1ccc[nH]1)C(=O)N2)NO`, the growth was 22.9% (inactive).
In the case of `CN(C)c1ccc(C(=O)OCCCCCCl)cc1`, the growth is 95.3% (inactive).
As to `CC1=C2C(=C[C@@](C)(CO)[C@@H]2OC(=O)N(C)CCN(C)C(=O)OC(C)(C)C)C(=O)[C@](C)(O)C12CC2`, the growth is -10.1% (active).
With `CC(N)C(=O)NNc1n[nH]c(=S)n1N` (stereo not given), the growth was 82% (inactive).
Turning to `CC#CC(=O)N1CCC[C@H]1c1nc(-c2ccc(C(=O)Nc3ccccn3)cc2)c2c(N)nccn12`, the growth was 59.6% (inactive).
Consider `Cc1c(C(=O)Nc2ccccc2F)sc2c(=O)[nH]cnc12`, for which the growth is 106% (inactive).
Under `Cc1ccc(C2(C)NC(=O)N(CC(=O)Nc3cccc(C)c3)C2=O)cc1` (stereo not given) stands 89% (inactive); under `O=C1CCc2ccccc2N1`, 98.8% (inactive).

Values taken from PubChem BioAssay (NCI).
